Laboratory results reported in PubChem BioAssay AID1233 (SRMLSC, 2008).
Results with a measured potency or affinity are listed apart.

target: HMG-CoA reductase [Enterococcus faecalis] (UniProt Q9FD70); test: class II HMG-CoA reductase inhibition potency – biochemical, Enterococcus faecalis, confirmation (AID 1233);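 further: 0% = full reaction carrier wells and 100% = background wells lacking mevalonate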; conditions: purified E. faecalis HMGR, NADPH absorbance 340 nm kinetics; series mostly up to 100 µM; inhibition: at the top concentration

inhibition, inactive:
O=C(CSc1nnnn1-c1ccccc1)Nc1ccc(N2CCOCC2)c(Cl)c1 -8.15%
Cc1nn(-c2cc(N3CCCCCC3)ccc2[N+](=O)[O-])c(=O)c2ccccc12 -0.09%
CN(C)C(=O)CSc1n[nH]c(=O)[nH]c1=O -1.34%
O=C(CSc1nc(-c2ccccc2)cs1)N1CCc2ccccc21 -6.01%
Clc1ccc(NNc2ccnc3cc(Cl)ccc23)cc1 -3.15%
O=C1NC(=O)/C(=C/C(=O)N2CCOCC2)S1 -3.27%
O=C1c2ccccc2C(=O)C1c1ccc2ccccc2n1 -0.79%
CCC(Sc1ccccn1)C(=O)Nc1cccc([N+](=O)[O-])c1 (stereo not drawn) -5.94%
CS(=O)(=O)N(CC(N)=O)c1cccc(Br)c1 -5.05%
O=[N+]([O-])c1ccc(Cl)c(-c2ccc(/C=N/c3c(-c4ccco4)nc4ccccn34)o2)c1 -2.88%
CC1(C)CNC(=O)c2sc(NC(=O)c3ccccc3)nc2C1 -0.14%
Cc1cc(C)nc(N/N=C2/CCCC/C2=C\c2ccccc2)n1 -4.31%
COc1ccc2c(c1)c(=O)c(C(=O)c1ccccc1)cn2Cc1ccc(C)cc1 -0.52%
Cc1cccc(/C=N/NC(=O)c2cc(-c3cccnc3)nc3c2c(C)nn3-c2ccccc2)c1 -4.78%
COc1ccc(N=c2ssnc2Cl)cc1 -7.45%
N#Cc1nc(COc2ccc(-c3ccccc3)cc2)oc1NCCCN1CCOCC1 -2.74%
CCOC(=O)c1sc(NC(=O)CSc2nccc(C)n2)nc1C -13.7%
CCN1C(=O)/C(=C/c2cn(C)nc2C)SC1=S -13.8%
CCC1Oc2ccccc2N(CC(=O)NCc2ccco2)C1=O (stereo not drawn) -6.06%
COC(=O)c1ccccc1NC(=O)NCc1ccco1 -2.25%
Cc1ccc(NC(=O)NC2CCCCC2)cc1S(=O)(=O)N1CCOCC1 1.4%
Fc1ccccc1CSc1nncn1NC/C=C/c1ccccc1 -5.49%
Cc1ccc(NC(=O)c2cc(S(=O)(=O)NCCC3=CCCCC3)ccc2F)cc1 -1.4%
O=C(Nc1ccccn1)c1cccc(S(=O)(=O)N2CCOCC2)c1 -7.13%
CN(C)S(=O)(=O)c1cccc(C(=O)Nc2ccc(S(=O)(=O)N3CCCC3)cc2)c1 -6.6%
CCOC(=O)C1=C(COc2ccc(F)cc2Cl)NC(=O)NC1c1cc(C)ccc1C (stereo not drawn) -5.48%
Brc1c(NC2=NCCN2)ccc2nccnc12 -4.78%
CN(CCO)c1cc(NCCCN2CCC(Cc3ccccc3)CC2)c2nonc2c1[N+](=O)[O-] -6.33%
CCN(C(=O)CCc1nc(-c2ccccc2F)no1)c1cc(OC)ccc1OC -4.63%
CC(=O)N(C)c1nc(N)n(-c2ccccc2)n1 -3.93%
COc1ccc(Cn2c(=O)sc3ccccc3c2=O)cc1 -4.26%
Cn1cnnc1Sc1ccc(C(=O)OCC(=O)NC2CC2)cc1[N+](=O)[O-] -7.72%
Cc1ccsc1C(=O)C1CCCN(Cc2cc(F)ccc2-n2cccn2)C1 (stereo not drawn) -5.9%
C/C(CC(=O)NC1CCCCC1)=N\NC(=O)COc1ccc(C)cc1Br -7.91%
CCn1c2ccccc2c2cc(CNCc3ccc(OC)cc3OC)ccc21 -2.66%
Cc1[nH]nc2c1C(c1ccsc1)C1=C(CC(C)(C)CC1=O)N2 (stereo not drawn) -5.51%
CCNC(=O)CSc1nc2cc([N+](=O)[O-])ccc2n1-c1cccc(C(F)(F)F)c1 -3.74%
Cc1c(NC(=O)CN2C(=O)c3ccccc3S2(=O)=O)c(=O)n(-c2ccccc2)n1C 1.92%
